The values that follow come from PubChem BioAssay (NCI).

The panel holds about 83,000 compounds, 20% with a hit somewhere; the sample as a whole holds those more often.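 Cells were grown in 96-well plates and exposed to the test compound at a single concentration for 48 hours; results are reported as percent growth, with values below 10 considered active.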 A number with no mark means an inactive call. Calls of active or inactive are those of the source.

Holding throughout (experiment): NCI-60 one-dose screen, 48 h (100 = growth as untreated, 0 = no growth, -100 = all killed)
Common to all, as to conditions: 10 µM unless noted

The test system of test [1] is DU-145 prostate.
Test [2] deals with K-562 leukemia.
Test [3] deals with MALME-3M melanoma.
In test [4] the test system is MDA-MB-231 breast.
For test [5], the system named is RXF 393 renal.
Test [6] deals with SF-268 CNS.
In test [7] the test system is SF-295 CNS.
Test [8] relates to SF-539 CNS.
Test [9] relates to UACC-257 melanoma.
For test [10], the system named is M14 melanoma.
Test [11] has as its system HCT-15 colon.
For test [12], the system named is HT29 colon.
The test system of test [13] is SNB-75 CNS.
Test [14] concerns SNB-19 CNS.
In test [15] the test system is U251 CNS.
The subject of test [16] is PC-3 prostate.
The subject of test [17] is SK-MEL-5 melanoma.
The test system of test [18] is UACC-62 melanoma.
Test [19] has as its system LOX IMVI melanoma.
In test [20] the test system is SK-MEL-28 melanoma.

For `COc1ccc(C(=O)CCC(=O)O)cc1`, the growth is 99.7% in [1]; 49.1% in test [2]; 87% in [3]; 80.4% in [4]; 109% in test [5]; 95.6% in test [6]. In addition, the growth is 95% in [7]; 98.7% in test [8]; 80.2% in test [9]; 95.3% in test [10]; 77.6% in [11]; 49.8% in test [12]. The growth was 99.9% in test [13]; 104% in [14]; 83.1% in test [15]; 92.5% in test [16]; 99.8% in test [17]; 99.7% in test [18]. Moreover, the figures for the growth in test [19] and in test [20] were 90.2% and 112%, respectively.
`c1ccc2c(c1)CN(CCCN1CCOCC1)C2`: the growth was 107% in [1]; 104% in [2]; 99.7% in [3]; 107% in test [4]; 117% in [5]; 103% in test [6]. In addition, the growth in [7] was 97.9%; in test [8], 98.9%; in test [9], 93.9%; in test [10], 97%; in test [11], 102%; in [12], 107%. Further, the growth in test [13] is 89.7%; in test [14] it was 96.1%; in test [15], 97.8%; in [16] it was 96.4%; in test [17] it was 99.1%; in [18], 96.7%. Moreover, the values for the growth in test [19] and in [20] were 107% and 105%, respectively.
`Cc1cccc(C[C@H](NC(=O)Nc2ccc(C)cc2F)C(=O)N[C@@H]2C(=O)N3C[C@H](O)C[C@H]3C(=O)N3CCN(C)C[C@H]3C(=O)N[C@@H](C)C(=O)N3C[C@H](C)C[C@H]3C(=O)O[C@H]2C)c1`: the growth in test [1] was 38.4%; in test [2], 23.1%; in test [3] it was 39.9%; in test [4], 18.7%; in [5] it was 79.1%; in [6], 31.6%. In addition, the growth in test [7] was 45%; in test [8], 50.7%; in [9], 27.3%; in test [10], 79.9%; in test [11], 105%; in test [12], 33.8%. The growth is 23.6% in [13]; 22.7% in test [14]; 26.5% in [15]; 22.6% in test [16]; 66.3% in [17]; 31.4% in test [18]. The growth in test [19] is 38.5%; in test [20] it was 47.9%.
In the case of `C#CCNC(=O)CC[C@]1(C)[C@H]2CC[C@@H]3[C@@H]([C@@](C)(O)CCC=C(C)C)CC[C@@]3(C)[C@]2(C)CC[C@H]1C(=C)C`, the growth is 52.7% [100 µM] in [1]; 5.99% [100 µM] (active) in [2]; -73.6% [100 µM] (active) in [3]; -24.5% [100 µM] (active) in test [4]; 30.6% [100 µM] in [5]; -28.8% [100 µM] (active) in test [6]. Also, the growth in test [7] is 49% [100 µM]; in test [8] it was -81% [100 µM] (active); in test [9], 61.5% [100 µM]; in [10], 53.1% [100 µM]; in test [11], 67.3% [100 µM]; in test [12] it was -30.8% [100 µM] (active). Also, the growth in test [13] was -19% [100 µM] (active); in test [14] it was 60.9% [100 µM]; in test [15] it was -71.4% [100 µM] (active); in [16], 20.5% [100 µM]; in test [17], 9.4% [100 µM] (active); in [18] it was 34% [100 µM]. Besides, the growth in [19] is -67.7% [100 µM] (active); in test [20], 54.1% [100 µM].
Turning to `COc1cc2c(c(OC)c1OC)-c1cc(I)c(O)cc1[C@@H](NC(C)=O)CC2`, the growth in test [1] was 16.9%; in [2] it was 25.6%; in test [3], 80.2%; in test [4] it was 7.04% (active); in [5], 37.7%; in test [6], 8.91% (active). Further, the growth in test [7] was 22.4%; in test [8], -27.8% (active); in test [9] it was 61.9%; in test [10], 14.4%; in [11] it was 4.21% (active); in test [12] it was 10.8%. The growth was 28% in [13]; 14.1% in test [14]; 7.36% (active) in [15]; 28.8% in test [16]; -15.2% (active) in test [17]; 17.8% in [18]. In addition, the growth is 24.4% in test [19] and 76.7% in test [20].
In the case of `COCc1nc2ccccc2[nH]1`, the growth in test [1] was 113%; in [2], 99%; in [3], 98.7%; in test [4] it was 100%; in test [5] it was 117%; in test [6], 108%. Moreover, the growth was 95.1% in test [7]; 92.8% in test [8]; 104% in [9]; 100% in test [10]; 97.7% in [11]; 104% in test [12]. For the same molecule, the growth in test [13] is 95.8%; in [14], 101%; in test [15], 98.3%; in [16], 104%; in test [17], 99.5%; in test [18], 99.1%. Moreover, the growth is 99.3% in [19] and 98.8% in test [20].
`O=C(Nc1cccc(F)c1)c1cc(=O)[nH]c2cc(Br)ccc12`: the growth in test [1] is 74.2%; in test [2], 21.3%; in test [3], 52.8%; in test [4] it was 72.2%; in test [5] it was 56.1%; in [6], 60.8%. In addition, the growth was 38.9% in [7]; 47.6% in test [8]; 57% in [9]; 29.5% in test [10]; 28.6% in test [11]; 9.92% (active) in test [12]. Moreover, the growth is 43.7% in test [13]; 54.7% in test [14]; 36% in test [15]; 43.8% in test [16]; 32% in test [17]; 34.4% in test [18]. For the same molecule, the growth in [19] was 43.1%; in test [20], 62.3%.
